From PubChem
Pf Dd2 growth = blocks growth of Plasmodium falciparum Dd2 parasites; P. falciparum Dd2 growth, SYBR Green, 72 h; hits give low values; activity change, % at 10 µM; 94,000 compounds, 2.3% hits; AID 1159554; in the data active means activity change below about -80%
C diff HTS = C. difficile growth inhibition; Clostridium difficile clinical isolate growth, OD600, 24 h; hits give low values; growth activity, negative = inhibition, % at 16 µg/mL (by protocol); 86,000 compounds, 0.25% hits;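 active means mean growth activity at or below -80% and every replicate also at or below -80%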;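 further: 0% = DMSO wells and -100% = levofloxacin 16 µg/mL wells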
* hit, by the source's call. Compounds with a hit are over-represented: about 2.4% of the library has one in this group of screens.

Results for O=C(C[C@H]1CC[C@@H]2[C@H](COC[C@H](O)CN2C(=O)Nc2ccc(Cl)c(Cl)c2)O1)NCc1ccc(F)cc1 ?
Pf Dd2 growth: 2; C diff HTS: -91*

How did C[C@@H]1CCCCO[C@H](CN(C)C(=O)Nc2ccc(C(F)(F)F)cc2)[C@H](C)CN([C@H](C)CO)C(=O)c2cc(NC(=O)C3CCCCC3)ccc2O1 do in these assays?
Pf Dd2 growth: -72; C diff HTS: 13

What do the screens show for `COc1cccc(-c2ccc3c(c2)[C@H]2[C@H](CCN2C(=O)C2CCCC2)[C@@H](CO)N3)c1`?
Pf Dd2 growth: -83*; C diff HTS: 3

How did CC(C)CC#Cc1ccc2c(c1)O[C@H](CN(C)C(=O)c1cccc(F)c1)[C@@H](C)CN([C@@H](C)CO)S2(=O)=O do in these assays?
Pf Dd2 growth: -41; C diff HTS: 4

How did O=C(c1ccccc1F)N1CC(=O)N2[C@H](C1)[C@@H](c1ccc(-c3ccc(F)cc3)cc1)[C@@H]2CO do in these assays?
Pf Dd2 growth: -89*; C diff HTS: -9

What do the screens show for `COc1ccccc1C#Cc1ccc([C@@H]2[C@@H](C#N)N(C(=O)C3CCCC3)[C@H]2CO)cc1`?
Pf Dd2 growth: -88*; C diff HTS: -10

What do the screens show for `C[C@@H]1CCCCO[C@H](CN(C)C(=O)Nc2cccc3ccccc23)[C@@H](C)CN([C@@H](C)CO)C(=O)c2cc(N(C)C)ccc2O1`?
Pf Dd2 growth: -83*; C diff HTS: 0

Results for COc1ccc(NC(=O)N2CCCCN3[C@H](CO)[C@@H](c4ccc(C#Cc5ccccc5)cc4)[C@@H]3C2)cc1 ?
Pf Dd2 growth: 7; C diff HTS: 48

What do the screens show for `C[C@@H]1CN([C@@H](C)CO)C(=O)c2c(c3ccccc3n2C)-c2ccccc2CO[C@@H]1CN(C)Cc1ccc(Cl)c(Cl)c1`?
Pf Dd2 growth: -87*; C diff HTS: 11

How did CO[C@H]1CN(C)C(=O)c2ccc(NC(=O)c3ccccc3)cc2OC[C@H](C)N(C(C)=O)C[C@H]1C do in these assays?
Pf Dd2 growth: 0; C diff HTS: -1

Results for C[C@H](CO)N1C[C@H](C)[C@H](CN(C)C(=O)c2ccc3c(c2)OCO3)Oc2cc(/C=C/c3ccccc3)ccc2S1(=O)=O ?
Pf Dd2 growth: -83*; C diff HTS: 1

Results for C[C@@H]1CCCCO[C@@H](CN(C)C(=O)C2CCCCC2)[C@@H](C)CN([C@@H](C)CO)C(=O)c2cc(NC(=O)NC3CCCCC3)ccc2O1 ?
Pf Dd2 growth: -80; C diff HTS: 14

What do the screens show for `C[C@@H]1CCCCO[C@@H](CN(C)C(=O)Nc2cccc3ccccc23)[C@H](C)CN([C@H](C)CO)C(=O)c2cc(NS(=O)(=O)c3ccccc3)ccc2O1`?
Pf Dd2 growth: -41

What do the screens show for `CCCN(C)C[C@H]1OCCCC[C@@H](C)Oc2ccc(NC(=O)Nc3ccc(C(F)(F)F)cc3)cc2C(=O)N([C@@H](C)CO)C[C@H]1C`?
Pf Dd2 growth: -77; C diff HTS: -107*

How did C[C@@H]1CN([C@@H](C)CO)S(=O)(=O)c2ccc(Br)cc2O[C@H]1CN(C)C(=O)c1cnccn1 do in these assays?
Pf Dd2 growth: 5; C diff HTS: -3

How did C[C@@H]1CCCCO[C@H](CN(C)Cc2ccc(C(F)(F)F)cc2)[C@H](C)CN([C@@H](C)CO)C(=O)c2cc(NC(=O)CCC(F)(F)F)ccc2O1 do in these assays?
Pf Dd2 growth: inconclusive; C diff HTS: 11

How did CC(C)C#Cc1ccc2c(c1)O[C@H](CN(C)CC1CC1)[C@H](C)CN([C@H](C)CO)S2(=O)=O do in these assays?
Pf Dd2 growth: -29

What do the screens show for `C[C@H]1CCCCO[C@@H](CN(C)S(=O)(=O)c2ccc(F)cc2)[C@@H](C)CN([C@@H](C)CO)C(=O)c2cc(NC(=O)Nc3cccc4ccccc34)ccc2O1`?
Pf Dd2 growth: -48; C diff HTS: 2

How did C[C@@H]1CN([C@H](C)CO)S(=O)(=O)c2ccc(-c3cccnc3)cc2O[C@H]1CN(C)CC1CCOCC1 do in these assays?
Pf Dd2 growth: 2; C diff HTS: 0

What do the screens show for `COc1ccccc1CN1[C@@H]2CNC[C@H]1C2c1ccc(-c2cccnc2)cc1` (some centres not stated)?
Pf Dd2 growth: 21; C diff HTS: 17

Results for CCCN(C)C[C@H]1OCCCC[C@@H](C)Oc2ccc(NC(=O)CCC(F)(F)F)cc2C(=O)N([C@@H](C)CO)C[C@H]1C ?
C diff HTS: 0

Results for COc1cccc(S(=O)(=O)Nc2ccc3c(c2)[C@@H]2C[C@H](CC(=O)NCc4ccc(Cl)cc4)O[C@@H](CO)[C@@H]2O3)c1 ?
Pf Dd2 growth: -82*

Results for O=C(C1CC1)N1CCCCN2[C@H](C1)[C@H](c1ccc(-c3ccncc3)cc1)[C@@H]2CO ?
Pf Dd2 growth: 38; C diff HTS: -13

What do the screens show for `Cc1ccc(S(=O)(=O)N(C)C[C@H]2OCCCC[C@H](C)Oc3ccc(NC(=O)NC4CCCCC4)cc3C(=O)N([C@@H](C)CO)C[C@H]2C)cc1`?
Pf Dd2 growth: -86*; C diff HTS: 1

Results for CN(C)CC(=O)Nc1ccc2c(c1)[C@@H]1C[C@@H](CC(=O)N3CCc4ccccc4C3)O[C@@H](CO)[C@@H]1O2 ?
Pf Dd2 growth: -11

Results for O=C(Nc1cc(F)ccc1F)N[C@H]1C=C[C@H](CC(=O)N2CCc3ccccc3C2)O[C@H]1CO ?
Pf Dd2 growth: 35; C diff HTS: -16
